In PubChem BioAssay (NCI):
This is part of a sample that, as a whole, favours compounds with a hit. Of some 79,000 tested, about 15% had one in any assay. Unmarked numbers belong to inactive results. Activity calls are given as the source filed them. Cut-off read from the data, not from the text of the source: active = growth inhibition above about 70%; inactive = the rest.

Legend:
[1] = NCI Yeast Anticancer Drug Screen. Data for the rad50 strain (AID 155);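 note: 0% = growth of vehicle-only cultures of the same strain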; conditions: S. cerevisiae rad50 strain growth inhibition; at 50.0 µM; hits give high values
Procedure, shortened: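 Relative growth inhibition (compound vs vehicle) was measured in yeast with a defined repair-gene alteration.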

[2] = NCI Yeast Anticancer Drug Screen. Data for the mec2-1 strain (AID 157); conditions: S. cerevisiae mec2-1 strain, at 50.0 µM, hits give high values
Procedure, shortened: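 mec2-1 yeast strain, carrying an alteration in DNA damage repair or cell cycle control, was exposed to compounds; growth inhibition was measured relative to vehicle-treated controls.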

[3] = NCI Yeast Anticancer Drug Screen. Data for the sgs1 mgt1 strain (AID 161);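 note: 0% = growth of cultures given vehicle only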; conditions: S. cerevisiae sgs1 mgt1 strain, at 50.0 µM, hits give high values
Procedure, shortened: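 Growth of a repair-deficient yeast mutant was monitored after compound treatment and expressed as inhibition relative to vehicle-treated cultures.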

[4] = NCI Yeast Anticancer Drug Screen. Data for the cln2 rad14 strain (AID 165);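 note: 0% = growth equal to vehicle treated cultures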; conditions: S. cerevisiae cln2 rad14 strain, at 50.0 µM, hits give high values
Procedure, shortened: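 Yeast carrying cln2 and rad14 alterations (cell cycle control and DNA damage repair) were exposed to compounds. Growth inhibition was measured against vehicle-treated controls.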

[5] = NCI Yeast Anticancer Drug Screen. Data for the bub3 strain (AID 167); conditions: S. cerevisiae bub3 mutant strain, at 50.0 µM, hits give high values
Procedure, shortened: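 Screening used yeast with an engineered genetic alteration affecting cell cycle control. Compound-exposed cultures were compared with vehicle cultures, and reduced growth was taken as inhibition.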

[6] = NCI Yeast Anticancer Drug Screen. Data for the mlh1 rad18 strain (AID 175); conditions: S. cerevisiae mlh1 rad18 strain growth inhibition; at 50.0 µM; hits give high values
Procedure, shortened: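 Growth inhibition of the yeast strain was measured after compound exposure and expressed relative to vehicle-treated controls. The strain carries defined defects in DNA damage repair.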

| Compound | growth inhibition [1] | growth inhibition [2] | growth inhibition [3] | growth inhibition [4] | growth inhibition [5] | growth inhibition [6] |
| --- | --- | --- | --- | --- | --- | --- |
| O=C1NC(=O)C2(CC3CCCCC3CC2c2ccccc2)N1 (stereo unspecified) | 17.1% | 13.3% | 12.8% | 3.1% | 10.3% | 10.9% |
| O=C(Nc1ccccn1)c1ccccc1 | 35% | 19.6% | 15.6% | 11.6% | 26.4% | 31.8% |
| O=Cc1ccc(N2OC(c3ccc([N+](=O)[O-])cc3)C(c3ccc([N+](=O)[O-])cc3)C2c2ccc([N+](=O)[O-])cc2)cc1 (stereo unspecified) | 13.2% | -1.75% | 14.7% | 25.4% | 0.95% | 28.9% |
| CSc1nc(SC)c2cnn(C3OC(CO)C(O)C3O)c2n1 (stereo unspecified) | 12% | -1.1% | 20.9% | 3.25% | 16.4% | 33.4% |
| CSc1nc2c(c(=O)n1C)N=C(c1ccccc1)[C@H](C(CC(=O)c1ccccc1)c1ccccc1)C(c1ccccc1)N2 (stereo partly specified) | 46.6% | 43.9% | 41.1% | 24.2% | 14.6% | 11.8% |
| O=C(O)c1cccc2c1cc(Br)c1ccccc12 | 22.6% | 23.2% | 32% | -42.5% | 15.8% | 24.7% |
| N#C/C1=C(\N)CCSSSC1 | 30.8% | 25.9% | 17.4% | 21.3% | 9.5% | -0.2% |
| COc1ccccc1/C=C1\CCC(CN(C)C)C1=O (stereo unspecified) | 82.2% (active) | 89.5% (active) | 91.8% (active) | 55.4% | 91.1% (active) | 92.2% (active) |
| CO[C@@H]1[C@@H](OC2OC(C)C(OC3CC(C)(O)C(OC(=O)CC(C)C)C(C)O3)C(N(C)C)C2O)[C@@H](CC=O)C[C@@H](C)C(=O)/C=C/C2O[C@H]2C[C@@H](C)OC(=O)C[C@H]1OC(C)=O (stereo partly specified) | 4.1% | -22.6% | 4.75% | 8.95% | -14.3% | 17.3% |
| C=CN1C(=O)NC2(CCCCC2)C1=O | -33.8% | -40% | -40.4% | 7.55% | -10.3% | -25.6% |
| O=[N+]([O-])c1cccc2nc3ccccc3c(NCCc3ccccn3)c12 | 13.3% | -19.9% | 20.6% | -32.4% | -17.1% | 13.8% |
| O=C(SCSC(=O)c1ccccc1)c1ccccc1 | -11.3% | 10.9% | -4.75% | -18.5% | 32.8% | 2% |
| Nc1cc2c(cc1Br)-c1ccccc1C2Br (stereo unspecified) | -6.35% | -10.9% | 3.7% | 10.7% | 1.25% | 2.7% |
| COc1ccc(-n2c(=O)c(N=Nc3ccccc3Cl)c(O)n(-c3ccccc3OC)c2=S)cc1 | 22.4% | 4.65% | 33.2% | -33.1% | 2.2% | 3.2% |
| O=C(c1ccccc1)N1C(=O)c2ccccc21 | -11.1% | 5.75% | -12.8% | -16.3% | 9.5% | -15.5% |
| O=C(O)CC(CC(=O)O)c1ccc(F)cc1 | -2% | 0.95% | -10.2% | -2.35% | 2.05% | -8.5% |
| O=CNC(Cc1ccccc1)c1ccc(OCc2ccccc2)cc1 (stereo unspecified) | 0.75% | 5% | 1.55% | 31.1% | 31.6% | 16.9% |
| COc1cc(NS(=O)(=O)c2ccccc2)c2nc3ccc(Cl)cc3nc2c1 | 3.6% | -8.4% | -25.1% | 3.3% | -7.25% | 12.3% |
| OCCN(CCO)c1ccc2c(C(F)(F)F)cc(C(F)(F)F)nc2n1 | 0.45% | -8.25% | 15.8% | 0.7% | 10.6% | 16.1% |
| OC/C(Cc1cccc(O)c1)=C(/CO)Cc1cccc(O)c1 | 5.5% | 7.3% | 6.7% | 3.45% | 10.4% | 8.8% |
| O=C(NCC1CC1)NC(=O)c1ccccc1F | -4.3% | -34.6% | -14.3% | 16.6% | -10.6% | -16.9% |

| Compound | growth inhibition [1] | growth inhibition [2] | growth inhibition [3] | growth inhibition [4] | growth inhibition [5] | growth inhibition [6] |
| --- | --- | --- | --- | --- | --- | --- |
| CC(C)CCOC(=O)C(C)(O)C(Cl)c1ccccc1 (stereo unspecified) | 2.9% | 2.55% | -13.2% | 1.35% | 6.25% | -6.95% |
| CCOC(=O)c1ccc(-n2cnc(-c3ccc([N+](=O)[O-])cc3)c2)cc1 | -4.55% | -7.2% | -8.8% | -7.15% | -1.15% | -16.2% |
| CC(=O)C1C(=O)OC2C3C=CC(C3)C2C1=O (stereo unspecified) | 14.9% | 21.1% | 0.9% | -4.7% | 20.1% | 42.6% |
| CC(=O)OC1CCC2(C)C3C/C(=N\O)C4(C)C(C(C)OC(C)=O)CCC4C3CCC2(C)C1 (stereo unspecified) | 95.3% (active) | 96.7% (active) | 96% (active) | 91.8% (active) | 93.2% (active) | 95.9% (active) |
| CC(C)c1ccc(/C=C/C(=O)c2ccc([N+](=O)[O-])cc2)cc1 | 9.75% | 2.2% | 11.7% | -13.3% | 20.9% | 3.15% |
| COC(=O)[C@H]1C=C[C@@H](C)n2c(=O)c3cc4ccccc4cc3c(=O)n21 | -21.2% | -1.55% | -18.9% | -7.95% | -24% | -18.2% |
| O=C(NC(Cc1ccccc1)C(=O)NNc1ccccc1Cl)OCc1ccccc1 (stereo unspecified) | 92.4% (active) | 86.3% (active) | 94.7% (active) | 55.5% | 80% (active) | 89.5% (active) |
| COc1cc2c(c(OC)c1OC)CCC1(C)C(=O)NN=C21 (stereo unspecified) | -18.1% | 11.1% | 23.5% | -1.55% | 13.7% | 3.9% |
| C[C@]12CC[C@@H]3c4ccc(O)cc4CC[C@H]3[C@@H]1CC[C@@H]2OP(=O)(O)O | -0.15% | -9.95% | -37.1% | -27.4% | -6.45% | -16.6% |
| O=C(NNC(=O)C(Oc1ccccc1)c1ccccc1)C(Cl)Cl (stereo unspecified) | -9.5% | 4.55% | 0.55% | -2.45% | 10.3% | 5.9% |
| O=P(CCc1ccccc1)(OCCCl)OCCCl | 10.2% | 2.15% | 3.85% | 14.3% | 6.5% | -5% |
| O=C1NCC(c2ccccc2)(c2ccccc2)O1 | 26.9% | 11.3% | 10.3% | 11.8% | 4.45% | 19.4% |
| NC(CC1=CS(=O)(=O)c2ccc(Cl)cc21)C(=O)O (stereo unspecified) | 18.4% | 19.3% | 4.45% | -16.2% | 23.8% | 23.9% |
| C=CCOC(=O)COC(=O)C(C)(C)OC(C)=O | -3.35% | 10.3% | -1.7% | 10.9% | 12.6% | -5.9% |
| CCOC(=O)\C(C#N)=C/C=C(C)/C(C)=C/Nc1ccc([N+](=O)[O-])cc1[N+](=O)[O-] | 10.9% | 7.85% | -18.4% | -5.2% | 0.8% | 22.6% |
| c1ccc2c(c1)ccc1c2ccc2c1cc1ccccn12 | -4.2% | 7.45% | -13.2% | -14.7% | -20.3% | 0.8% |
| CC1C(=O)OC(=O)C1C (stereo unspecified) | -11.2% | -6.2% | 11.5% | 4% | -4.6% | 8.8% |
| CCc1c(Cc2[nH]c(Cc3[nH]c(C=O)c(C)c3CC)c(CC)c2CC)[nH]c(C=O)c1C | 5.25% | -7.5% | -5.85% | -45.9% | -0.75% | -8.75% |
| CC(=O)CCc1cccc([N+](=O)[O-])c1 | -17.6% | -5.1% | -14.5% | -6.85% | -0.15% | -7.25% |
| CC(=O)OCC1OC(n2nnc3c(=O)n(C)c(=O)[nH]c32)C(OC(C)=O)C(OC(C)=O)C1OC(C)=O (stereo unspecified) | 9.45% | 16.1% | 13.8% | 4% | 8.9% | 29.4% |
